Results on six molecules are retold here after PubChem BioAssay (EPA / NIEHS).

Read-out in assay [1]: Tumor necrosis factor receptor superfamily member 6 (Homo sapiens) (UniProt P25445)
As to the kind of experiment: LTEA_HepaRG_FAS: Life Technologies and Expression Analysis (LTEA) Assay for Fas cell surface death receptor (FAS) using HepaRG (AID 2283447). Conditions: mRNA level, 48 h; actives raise or lower the signal. The method, boiled down:
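Differentiated HepaRG cells in serum-free induction medium were exposed 48 h to 8 half-log concentrations up to 100 uM in 0.5% DMSO, in duplicate. FAS mRNA was measured by qRT-PCR normalised to ACTB, GAPDH and POLR2A; bidirectional fit versus DMSO.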

Read-out in assay [2]: Fatty acid synthase (Homo sapiens) (UniProt P49327)
As to the kind of experiment: LTEA_HepaRG_FASN: Life Technologies and Expression Analysis (LTEA) Assay for Fatty Acid Synthase (FASN) using HepaRG (AID 2283448). Conditions: mRNA level, 48 h; actives raise or lower the signal. Put shortly:
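Transcript-level assay: HepaRG liver cells are treated for 48 h across an eight-point range topping at 100 uM, and FASN mRNA, normalized to three housekeeping genes, is compared with DMSO controls in both directions.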

Read-out in assay [3]: Cyclin D2 (CCND2), CCND2 (gene 894)
As to the kind of experiment: LTEA_HepaRG_CCND2: Life Technologies and Expression Analysis (LTEA) Assay for Cyclin D2 (CCND2) using HepaRG (AID 2283449).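 Also: CCND2 transcript measured by TaqMan qRT-PCR and normalised to three housekeeping genes.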 Conditions: mRNA level, 48 h; actives raise or lower the signal. The method, boiled down: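 Chemicals in 0.5% DMSO, eight half-log concentrations from 100 uM top, were applied in duplicate for 48 h to human HepaRG cells in serum-free induction medium. CCND2 mRNA by TaqMan qRT-PCR, normalised to ACTB/GAPDH/POLR2A; bidirectional fit versus DMSO.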

Read-out in assay [4]: Cyclin Dependent Kinase Inhibitor 1A (CDKN1A), CDKN1A (gene 1026)
As to the kind of experiment: LTEA_HepaRG_CDKN1A: Life Technologies and Expression Analysis (LTEA) Assay for Cyclin Dependent Kinase Inhibitor 1A (CDKN1A) using HepaRG (AID 2283450). Particulars: mRNA level, 48 h; actives raise or lower the signal. Put shortly: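 Differentiated human HepaRG cells, pre-cultured 48 h, were exposed in duplicate for 48 h in serum-free induction medium to eight half-log concentrations up to 100 uM (0.5% DMSO). CDKN1A mRNA was measured by qRT-PCR, normalized to ACTB/GAPDH/POLR2A, bidirectionally fitted versus DMSO.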

Read-out in assay [5]: catalase (CAT), CAT (gene 847)
As to the kind of experiment: LTEA_HepaRG_CAT: Life Technologies and Expression Analysis (LTEA) Assay for catalase (CAT) using HepaRG (AID 2283452). Particulars: mRNA level, 48 h; actives raise or lower the signal. The method, boiled down: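 HepaRG cells in serum-free induction medium, 0.5% DMSO vehicle, exposed 48 h in duplicate over 8 half-log concentrations from 100 uM. CAT mRNA measured by qRT-PCR, normalized to ACTB, GAPDH, POLR2A; bidirectional fit versus DMSO.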

Read-out in assay [6]: flavin-containing dimethylaniline monooxygenases 3 (FMO3), FMO3 (gene 2328)
As to the kind of experiment: LTEA_HepaRG_FMO3: Life Technologies and Expression Analysis (LTEA) Assay for flavin-containing dimethylaniline monooxygenases 3 (FMO3) using HepaRG (AID 2283453). Particulars: mRNA level, 48 h; actives raise or lower the signal. Put shortly: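 HepaRG, 48 h exposure, 8-pt half-log series from 100 uM, 0.5% DMSO vehicle, duplicates; FMO3 transcript by Fluidigm TaqMan qRT-PCR, housekeeping-normalized; gain/loss fit vs DMSO.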

Read-out in assay [7]: Cytochrome P450 (CYP1A1), CYP1A1 (gene 1543)
As to the kind of experiment: LTEA_HepaRG_CYP1A1: Life Technologies and Expression Analysis (LTEA) Assay for Cytochrome P450 (CYP1A1) using HepaRG (AID 2283454). Conditions: mRNA level, 48 h; actives raise or lower the signal. The method, boiled down: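 Differentiated HepaRG cells in serum-free induction medium were exposed in duplicate for 48 h to eight half-log concentrations up to 100 uM in 0.5% DMSO. CYP1A1 mRNA was quantified by TaqMan qRT-PCR, normalized to ACTB, GAPDH and POLR2A.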

Read-out in assay [8]: CFLAR gene, CFLAR (gene 8837)
As to the kind of experiment: LTEA_HepaRG_CFLAR: Life Technologies and Expression Analysis (LTEA) Assay for CFLAR gene using HepaRG (AID 2283455). Conditions: mRNA level, 48 h; actives raise or lower the signal. The method, boiled down: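 Differentiated HepaRG cells in serum-free induction medium were exposed 48 h in duplicate to eight half-log concentrations up to 100 uM in 0.5% DMSO; mRNA measured by TaqMan qRT-PCR, normalized to ACTB, GAPDH, POLR2A; bidirectional fitting versus DMSO.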

Read-out in assay [9]: Forkhead box O1 (FOXO1), FOXO1 (gene 2308)
As to the kind of experiment: LTEA_HepaRG_FOXO1: Life Technologies and Expression Analysis (LTEA) Assay for Forkhead box O1 (FOXO1) using HepaRG (AID 2283456). Particulars: mRNA level, 48 h; actives raise or lower the signal. Put shortly: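 Differentiated HepaRG cells, in serum-free induction medium with 0.5% DMSO, exposed 48 h in duplicate to 8-point half-log series from 100 uM. FOXO1 mRNA measured by TaqMan qRT-PCR, normalized to ACTB, GAPDH, POLR2A; bidirectional fit versus DMSO.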

Read-out in assay [10]: growth arrest and DNA damage 45 (GADD45A), GADD45A (gene 1647)
As to the kind of experiment: LTEA_HepaRG_GADD45A: Life Technologies and Expression Analysis (LTEA) Assay for growth arrest and DNA damage 45 (GADD45A) using HepaRG (AID 2283458). Particulars: mRNA level, 48 h; actives raise or lower the signal. The method, boiled down: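 Human HepaRG liver cells are treated in duplicate for 48 h with chemicals in 0.5% DMSO, highest concentration 100 uM. Expression is read by qRT-PCR and analyzed in both directions against vehicle.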

Read-out in assay [11]: Forkhead box O3 (FOXO3), FOXO3 (gene 2309)
As to the kind of experiment: LTEA_HepaRG_FOXO3: Life Technologies and Expression Analysis (LTEA) Assay for Forkhead box O3 (FOXO3) using HepaRG (AID 2283459). Particulars: mRNA level, 48 h; actives raise or lower the signal. Put shortly: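 Differentiated human HepaRG cells, 48 h post-plating, exposed in duplicate for 48 h in serum-free induction medium; 8-point half-log series from 100 uM in 0.5% DMSO. FOXO3 mRNA by TaqMan qRT-PCR, normalized to ACTB/GAPDH/POLR2A; bidirectional fit versus DMSO.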

Read-out in assay [12]: ABC Transporter (ABCB1), ABCB1 (gene 5243)
As to the kind of experiment: LTEA_HepaRG_ABCB1: Life Technologies and Expression Analysis (LTEA) Assay for ABC Transporter (ABCB1) using HepaRG (AID 2283460). Particulars: mRNA level, 48 h; actives raise or lower the signal. The method, boiled down:
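HepaRG cells exposed in duplicate for 48 h in serum-free induction medium to eight half-log concentrations up to 100 uM in 0.5% DMSO. ABCB1 mRNA quantified by qRT-PCR, normalised to ACTB, GAPDH and POLR2A; fitted bidirectionally versus DMSO.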

Read-out in assay [13]: growth arrest and DNA damage 45 (GADD45B), GADD45B (gene 4616)
As to the kind of experiment: LTEA_HepaRG_GADD45B: Life Technologies and Expression Analysis (LTEA) Assay for growth arrest and DNA damage 45 (GADD45B) using HepaRG (AID 2283461). Conditions: mRNA level, 48 h; actives raise or lower the signal. Put shortly:
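Differentiated HepaRG cells, plated 48 h then switched to serum-free induction medium, were exposed 48 h in duplicate to eight half-log concentrations from 100 uM in 0.5% DMSO; mRNA quantified by qRT-PCR, normalized to ACTB/GAPDH/POLR2A, bidirectional fit versus DMSO.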

Assay [14] in a line: CEETOX_H295R_ESTRADIOL: CeeTox H295R High-throughput Steroidogenesis Assay for Estradiol (AID 2283440).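 Also: estradiol secreted into medium quantified by LC-MS/MS after dansyl derivatisation.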 Conditions: actives raise or lower the signal. Put shortly:
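H295R adrenocortical cells were prestimulated with 10 uM forskolin for 48 h, then exposed to test chemical in 0.1% DMSO for 48 h. Medium estradiol was extracted with MTBE, dansyl-derivatized and quantified by HPLC-MS/MS; bidirectional fit versus DMSO.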

The nature of assay [15]: CEETOX_H295R_ESTRONE: CeeTox H295R High-throughput Steroidogenesis Assay for Estrone (AID 2283441).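 Also: estrone secreted into medium measured by LC-MS/MS after dansyl derivatization.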 Particulars: actives raise or lower the signal. The method, boiled down:
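H295R cells; 48 h forskolin (10 uM) prestimulation; 48 h compound exposure, 0.1% DMSO final. Medium estrone: MTBE extraction, dansyl derivatization, HPLC-MS/MS. Bidirectional fit vs DMSO.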

A short description of assay [16]: CEETOX_H295R_PROG: CeeTox H295R High-throughput Steroidogenesis Assay for Progesterone (PROG) (AID 2283442). Conditions: actives raise or lower the signal. Put shortly: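 H295R human adrenal cells were prestimulated with 10 uM forskolin for 48 h, then exposed to test chemical (0.1% DMSO final) for 48 h. Medium progesterone was MTBE-extracted and quantified by HPLC-MS/MS, with bidirectional fitting against DMSO.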

Read-out in assay [17]: Cyclin D1 (CCND1), CCND1 (gene 595)
As to the kind of experiment: LTEA_HepaRG_CCND1: Life Technologies and Expression Analysis (LTEA) Assay for Cyclin D1 (CCND1) using HepaRG (AID 2283451). Conditions: mRNA level, 48 h; actives raise or lower the signal. Put shortly: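 Differentiated human HepaRG cells in serum-free induction medium were exposed 48 h to eight half-log concentrations up to 100 uM in 0.5% DMSO; mRNA quantified by TaqMan qRT-PCR, normalized to ACTB, GAPDH, POLR2A, fitted bidirectionally versus DMSO.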

Read-out in assay [18]: ABC Transporter (ABCC3), ABCC3 (gene 8714)
As to the kind of experiment: LTEA_HepaRG_ABCC3: Life Technologies and Expression Analysis (LTEA) Assay for ABC Transporter (ABCC3) using HepaRG (AID 2283462). Particulars: mRNA level, 48 h; actives raise or lower the signal. The method, boiled down:
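HepaRG cells in serum-free induction medium were exposed for 48 h in duplicate to 8-point half-log concentrations topping at 100 uM in 0.5% DMSO. ABCC3 mRNA was measured by qRT-PCR normalized to ACTB, GAPDH and POLR2A, with bidirectional fitting versus DMSO.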

“And” between values parts separate entries of the source, which are not always exact repeats. Equal values may be shown once. The source made the active and inactive calls. The calls were made as follows: active = hit-call score of the fitted dose curve at least 0.9, where 1 is the maximum; inactive = score below 0.9.

Chain of Fatty acid synthase (Homo sapiens) (P49327 whole entry, looked up): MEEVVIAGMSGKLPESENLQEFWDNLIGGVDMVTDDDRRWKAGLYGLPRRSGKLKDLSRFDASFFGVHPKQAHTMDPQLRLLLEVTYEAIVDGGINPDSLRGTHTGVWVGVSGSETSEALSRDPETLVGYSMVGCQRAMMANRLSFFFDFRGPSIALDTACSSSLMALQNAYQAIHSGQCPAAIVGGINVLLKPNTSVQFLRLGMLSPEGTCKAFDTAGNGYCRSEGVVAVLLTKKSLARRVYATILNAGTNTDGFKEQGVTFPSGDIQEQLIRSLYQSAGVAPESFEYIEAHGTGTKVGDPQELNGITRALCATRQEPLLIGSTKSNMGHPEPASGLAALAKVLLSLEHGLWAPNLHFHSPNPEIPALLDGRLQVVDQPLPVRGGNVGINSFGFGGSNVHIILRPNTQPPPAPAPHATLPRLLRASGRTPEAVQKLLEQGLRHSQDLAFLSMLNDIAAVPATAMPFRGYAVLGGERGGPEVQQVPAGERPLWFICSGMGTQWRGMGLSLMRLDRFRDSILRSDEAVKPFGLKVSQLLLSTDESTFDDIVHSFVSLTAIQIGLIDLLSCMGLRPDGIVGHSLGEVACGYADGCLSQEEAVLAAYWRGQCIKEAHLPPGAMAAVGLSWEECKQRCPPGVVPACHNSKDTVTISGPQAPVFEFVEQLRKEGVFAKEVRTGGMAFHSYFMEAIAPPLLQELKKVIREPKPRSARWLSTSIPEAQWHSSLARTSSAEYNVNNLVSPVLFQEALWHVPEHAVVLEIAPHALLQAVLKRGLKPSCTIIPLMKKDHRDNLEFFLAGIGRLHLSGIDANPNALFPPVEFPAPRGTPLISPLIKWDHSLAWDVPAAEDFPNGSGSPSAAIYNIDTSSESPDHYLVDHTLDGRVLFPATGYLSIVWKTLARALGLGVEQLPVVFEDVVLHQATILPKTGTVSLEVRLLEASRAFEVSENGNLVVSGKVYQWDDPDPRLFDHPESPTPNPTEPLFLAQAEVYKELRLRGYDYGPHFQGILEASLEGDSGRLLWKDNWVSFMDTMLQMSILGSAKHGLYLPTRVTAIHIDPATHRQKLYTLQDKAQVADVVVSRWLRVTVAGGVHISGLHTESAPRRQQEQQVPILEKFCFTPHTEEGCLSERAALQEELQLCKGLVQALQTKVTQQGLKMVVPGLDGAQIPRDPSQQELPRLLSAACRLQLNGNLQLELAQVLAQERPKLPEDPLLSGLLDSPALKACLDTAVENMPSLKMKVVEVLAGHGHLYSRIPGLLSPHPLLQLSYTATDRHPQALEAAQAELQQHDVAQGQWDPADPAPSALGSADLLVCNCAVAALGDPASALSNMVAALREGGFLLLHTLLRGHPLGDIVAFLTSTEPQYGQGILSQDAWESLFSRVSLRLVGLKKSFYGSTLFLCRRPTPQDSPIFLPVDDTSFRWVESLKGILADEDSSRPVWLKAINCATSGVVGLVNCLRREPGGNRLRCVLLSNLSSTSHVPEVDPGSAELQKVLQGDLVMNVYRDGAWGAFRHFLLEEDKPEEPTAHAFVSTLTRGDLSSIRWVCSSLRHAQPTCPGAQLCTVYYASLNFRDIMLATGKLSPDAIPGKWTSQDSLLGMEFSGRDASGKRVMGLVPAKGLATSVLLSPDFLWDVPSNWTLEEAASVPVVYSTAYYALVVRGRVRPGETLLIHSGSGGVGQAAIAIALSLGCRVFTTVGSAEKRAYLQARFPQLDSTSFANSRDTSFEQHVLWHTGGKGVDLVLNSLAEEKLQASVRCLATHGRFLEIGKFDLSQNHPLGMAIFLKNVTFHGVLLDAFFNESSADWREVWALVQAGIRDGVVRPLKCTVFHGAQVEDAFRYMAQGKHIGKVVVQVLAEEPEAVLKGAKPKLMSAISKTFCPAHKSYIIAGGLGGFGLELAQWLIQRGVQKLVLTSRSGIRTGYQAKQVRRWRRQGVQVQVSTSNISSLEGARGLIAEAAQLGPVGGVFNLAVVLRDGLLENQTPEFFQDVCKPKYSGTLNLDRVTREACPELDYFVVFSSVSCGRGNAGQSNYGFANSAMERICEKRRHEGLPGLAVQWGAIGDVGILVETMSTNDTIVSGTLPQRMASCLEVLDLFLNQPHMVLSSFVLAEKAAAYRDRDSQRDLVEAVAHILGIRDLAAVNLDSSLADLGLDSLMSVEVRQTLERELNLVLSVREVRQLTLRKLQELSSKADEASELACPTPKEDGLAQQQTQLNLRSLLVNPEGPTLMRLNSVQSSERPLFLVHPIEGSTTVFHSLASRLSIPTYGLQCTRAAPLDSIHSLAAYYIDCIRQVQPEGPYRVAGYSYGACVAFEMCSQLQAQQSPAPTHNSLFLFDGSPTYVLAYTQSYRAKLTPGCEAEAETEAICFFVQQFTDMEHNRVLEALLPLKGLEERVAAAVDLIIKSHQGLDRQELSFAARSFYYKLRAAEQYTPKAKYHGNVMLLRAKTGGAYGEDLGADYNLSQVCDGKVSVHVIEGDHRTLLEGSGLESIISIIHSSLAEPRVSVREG

Consider `Cc1[nH]c(=O)n(C(C)(C)C)c(=O)c1Cl`, for which the result in assay [1], in [3], in assay [4], in [5], in [6] and in [8] was inactive. For the same molecule, the molecule was called inactive in assay [9], in assay [10], in assay [12] and in [13]. For the same molecule, the AC50 in assay [2] was 68.9 µM (active); in assay [7] it was 24.1 µM (active); in assay [11] it was 50 µM (active).
With `CNC(=O)CSP(=S)(OC)OC`, the molecule was classed as inactive in assay [14], in assay [15], in assay [16], in assay [1], in [2] and in assay [3]. Besides, the outcome in assay [4], in assay [5], in [6], in [8], in [9] and in assay [10] was inactive. Further, the result in assay [11], in assay [12] and in assay [13] was inactive. Besides, the AC50 in [7] was 24.8 µM (active).
With `CC(C)OC(=O)Nc1cccc(Cl)c1`, the molecule was called inactive in [14], in [16], in [1], in [2], in assay [4] and in assay [17]. Moreover, the molecule was called inactive in assay [5], in assay [6], in [8], in assay [9], in assay [11] and in [12]. Further, the call in assay [13] was inactive. Moreover, the AC50 is 15.6 µM (active) in assay [15], 50 µM (active) in [7] and 50 µM (active) in [10].
With `Clc1ccccc1-c1nnc(-c2ccccc2Cl)nn1`, the result in assay [14], in assay [15], in assay [16], in assay [1], in [4] and in [5] was inactive. The outcome in assay [6], in assay [8], in assay [9], in assay [10], in assay [11] and in assay [12] was inactive. In addition, the molecule was called inactive in assay [13]. The AC50 was 24.7 µM (active) in [2] and 12.8 µM (active) in assay [7].
On to `CCC(C)(NC(=O)c1cc(Cl)c(C)c(Cl)c1)C(=O)CCl` (configuration not stated), for which the AC50 in assay [1] is 92.4 µM (active); in assay [5], 71 µM (active); in [6] it was 80.2 µM (active); in assay [7], 50.2 µM (active); in assay [8], 86.5 µM (active); in [10], 89.8 µM (active). In assay [12], the AC50 was 89.8 µM (active). The result in [2], in assay [3], in assay [4], in assay [9], in assay [11] and in assay [13] was inactive.
For `ClC1C(Cl)C(Cl)C(Cl)C(Cl)C1Cl` (configuration not stated), the molecule was classed as inactive in [1], in assay [2], in assay [3], in assay [4], in assay [5] and in assay [6]. The molecule was classed as inactive in assay [8], in assay [9], in assay [10], in assay [11], in [13] and in assay [18]. For the same molecule, the AC50 in assay [7] was 27.3 µM (active) and 19.9 µM (active); in assay [12], 1.54 µM (active) and 4.45 µM (active).
